From PubChem BioAssay
ST2 IL33 inh: blocks human ST2 binding to IL-33; hit rate 2.3% among 78,000; inhibition, % for hits at 17 µM; AlphaLISA ST2-Fc/biotin-IL-33 interaction, 1 h; Q01638; in the data active = inhibition above about 30%
Target sequence (Q01638 whole entry, looked up): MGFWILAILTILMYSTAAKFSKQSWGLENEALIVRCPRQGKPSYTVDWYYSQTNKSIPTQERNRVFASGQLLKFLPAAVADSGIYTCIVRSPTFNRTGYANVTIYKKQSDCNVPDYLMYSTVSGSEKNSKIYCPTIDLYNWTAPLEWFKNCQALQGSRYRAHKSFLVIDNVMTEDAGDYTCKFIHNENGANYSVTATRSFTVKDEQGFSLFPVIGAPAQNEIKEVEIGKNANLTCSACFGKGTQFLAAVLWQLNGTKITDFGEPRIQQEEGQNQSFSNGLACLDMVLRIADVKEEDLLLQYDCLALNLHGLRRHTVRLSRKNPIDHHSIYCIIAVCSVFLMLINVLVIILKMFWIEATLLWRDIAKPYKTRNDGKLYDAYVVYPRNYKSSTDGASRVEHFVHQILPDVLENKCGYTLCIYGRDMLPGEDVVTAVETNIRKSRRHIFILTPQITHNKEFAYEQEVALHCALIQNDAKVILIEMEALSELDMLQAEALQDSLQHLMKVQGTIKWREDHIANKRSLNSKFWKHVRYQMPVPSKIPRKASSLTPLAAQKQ
Active calls of the source: *; ! = repeats disagree. Many of the other results were omitted from the sample, so hits are more common in it than they were.

How did Cc1cccc(/C=C2\N=C(c3ccccc3[N+](=O)[O-])OC2=O)c1 do in these assays?
ST2 IL33 inh: inactive

Results for C=CCOC(=O)C1=C(C)Nc2ncnn2C1c1cccnc1 (centres undefined) ?
ST2 IL33 inh: inactive

Results for COc1cc(OC)cc(C(=O)N2CCN=C2SCc2cccc(Cl)c2)c1 ?
ST2 IL33 inh: inactive

Results for O=C1c2cccc3cccc(c23)C(=O)N1CCNCCO ?
ST2 IL33 inh: inactive

What do the screens show for `COc1ccc(O)c(C2=Nc3ccccc3N=C(c3ccc(F)cc3)C2)c1`?
ST2 IL33 inh: 32.0%*

What do the screens show for `CCCC(=O)Nc1cccc(C(=O)NCc2cc(-c3ccccn3)no2)c1`?
ST2 IL33 inh: inactive

Results for O=C(Nc1ccccc1)c1cc(S(=O)(=O)Nc2ccc(F)cc2)cs1 ?
ST2 IL33 inh: inactive

Results for CCOc1cc(C(=O)Nc2c(C)cccc2C)ccc1Cl ?
ST2 IL33 inh: inactive

How did COc1cc(C2=N/C(=C\C=C\c3ccccc3)C(=O)O2)cc(OC)c1OC do in these assays?
ST2 IL33 inh: 30.0%*

What do the screens show for `NC(=O)c1ccc(C(=O)c2ccc([N+](=O)[O-])cc2)cc1`?
ST2 IL33 inh: inactive

Results for O=[N+]([O-])c1ccc(OCCO)c(OCCO)c1 ?
ST2 IL33 inh: inactive

How did CC(=O)Nc1ccc(CN2CCN(c3ccccc3C)CC2)cc1 do in these assays?
ST2 IL33 inh: inactive

What do the screens show for `Cc1[nH]nc2c1C(c1cccc(Cl)c1)CC(=O)N2` (centres undefined)?
ST2 IL33 inh: inactive

What do the screens show for `Cc1ccc(C(=O)Nc2cccc(I)c2)cc1C`?
ST2 IL33 inh: inactive

Results for Cc1cc(C=O)c(C)n1-c1ccc(C(=O)O)c(Cl)c1 ?
ST2 IL33 inh: inactive

Results for COCCNC(=O)c1cc(-c2ccco2)on1 ?
ST2 IL33 inh: inactive

Results for COc1ccc(C2(CNC(=O)c3ccccc3Cl)CCOCC2)cc1 ?
ST2 IL33 inh: inactive

What do the screens show for `Cc1cccc(N2C(=O)CC(N3CCN(c4ccc(F)cc4)CC3)C2=O)c1` (centres undefined)?
ST2 IL33 inh: inactive

Results for Cc1ccc2nc(-c3ccc(NC(=O)CSc4nc(C)cc(=O)[nH]4)cc3)sc2c1 ?
ST2 IL33 inh: inactive

How did O=C(Nc1ccccc1O)c1cc2ccccc2o1 do in these assays?
ST2 IL33 inh: inactive

What do the screens show for `CC(=O)Nc1nc(C)c(-c2nc3ccc([N+](=O)[O-])cc3[nH]2)s1`?
ST2 IL33 inh: inactive

Results for Cc1cc(C)n(CCC(=O)NCCc2c[nH]c3ccccc23)c(=O)n1 ?
ST2 IL33 inh: inactive

What do the screens show for `O=C(CN1C(=O)/C(=C/c2ccccc2F)Sc2ccccc21)NCc1ccco1`?
ST2 IL33 inh: inactive

What do the screens show for `COc1ccccc1NC1=CC(=NS(=O)(=O)c2ccc(F)cc2)c2ccccc2C1=O`?
ST2 IL33 inh: 95.0%*

What do the screens show for `O=C(O)C1CCCN1S(=O)(=O)c1ccc([N+](=O)[O-])cc1` (centres undefined)?
ST2 IL33 inh: inactive

Results for N#CCSc1nc2c(sc3ccccc32)c(=O)n1-c1ccccc1 ?
ST2 IL33 inh: inactive

Results for Cc1cc(C)nc(NS(=O)(=O)c2ccc(NC(=O)c3ccc(Br)cc3)cc2)n1 ?
ST2 IL33 inh: inactive

Results for O=C(O)c1cccnc1SC1CC(=O)N(c2ccc(N3CCOCC3)cc2)C1=O (centres undefined) ?
ST2 IL33 inh: inactive

How did O=C(Nc1cc(Cl)cc(Cl)c1)c1ccccc1Cl do in these assays?
ST2 IL33 inh: inactive

How did CCC1Oc2ccccc2N(CC(=O)N2CCN(CC)CC2)C1=O (centres undefined) do in these assays?
ST2 IL33 inh: inactive

What do the screens show for `COc1ccccc1CN(C(=O)CNC(=O)c1ccccc1)C1CC1`?
ST2 IL33 inh: inactive

Results for COc1ccccc1C1CC(c2ccccc2)=NN1C(=O)c1ccccc1 (centres undefined) ?
ST2 IL33 inh: inactive

How did COc1cc([N+](=O)[O-])ccc1N do in these assays?
ST2 IL33 inh: inactive

Results for Cn1c(=O)c2c(nc(N3CCOCC3)n2Cc2c(F)cccc2Cl)n(C)c1=O ?
ST2 IL33 inh: 37.0%*

Results for CCOC(=O)c1nn(CCc2scnc2C)c2c1CN(C(=O)c1scc3c1CCCC3)CC2 ?
ST2 IL33 inh: inactive

What do the screens show for `O=[N+]([O-])c1ccc(-c2cnc3ccccc3n2)cc1`?
ST2 IL33 inh: 31.0%*

What do the screens show for `O=C1OC(c2cccc(F)c2)=N/C1=C/c1ccc(-c2ccccc2[N+](=O)[O-])o1`?
ST2 IL33 inh: inactive

How did CCOC(=O)c1ccc(Nc2ncnc3nc[nH]c23)cc1 do in these assays?
ST2 IL33 inh: 30.0%*

Results for CCOC(=O)N1CCN(Cc2cc(C)ccc2C)CC1 ?
ST2 IL33 inh: inactive

How did COc1ccc(NCC(O)Cn2c(C)c(C)c3ccccc32)cc1 (centres undefined) do in these assays?
ST2 IL33 inh: 32.0%*
